LmPK inhibitor: qHTS Assay for Inhibitors of Leishmania Mexicana Pyruvate Kinase (LmPK); Q27686; purified LmPK, Kinase-Glo ATP luminescence, 1 h; Potency, µM (highest dose often 57.5 µM), inactives show at the highest dose activity change, negative = inhibition, usual class: inhibitors; hit rate 0.37% among 290,000; AID 1721, 2009; further: potency means the concentration at half of the fitted maximal effect; on the % scale 0 is the no-effect control and ±100 the full control effect
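In 50 mM imidazole pH 7.2 with 7 mM MgCl2, LmPK (0.1 nM) turned over PEP (0.5 mM) and ADP (0.1 mM) for 1 h at room temperature. Luciferase read-out of ATP.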
Giardia FBPA inh: qHTS Assay for Inhibitors of Fructose-1,6-bisphosphate Aldolase from Giardia Lamblia; A8B2U2; purified Giardia FBPA; Potency, µM (doses to about 59.6 µM), inactives show top-dose activity, negative = inhibition, hits mostly inhibitors; hit rate 0.71% among 290,000; further: potency means the concentration at half of the fitted maximal effect; on the % scale 0 is the no-effect control and ±100 the full control effect; nearly all actives have a fitted effect of over 55% in size
Target sequence (A8B2U2 whole entry, looked up): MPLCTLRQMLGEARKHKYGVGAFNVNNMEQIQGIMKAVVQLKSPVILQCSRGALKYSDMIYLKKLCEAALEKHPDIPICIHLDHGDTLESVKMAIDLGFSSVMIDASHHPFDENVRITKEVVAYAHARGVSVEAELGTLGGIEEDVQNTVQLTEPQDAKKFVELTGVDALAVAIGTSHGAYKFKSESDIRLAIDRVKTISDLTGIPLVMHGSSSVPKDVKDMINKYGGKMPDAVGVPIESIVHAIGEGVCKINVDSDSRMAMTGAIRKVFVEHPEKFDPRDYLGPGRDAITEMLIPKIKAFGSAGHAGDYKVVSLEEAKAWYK
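40 nM FBPA preincubated 10 min at RT with compound (up to 57.5 uM final), then substrate plus GAPDH/TPI/NAD/arsenate coupling and diaphorase/resazurin added. Fluorescence read after 20 min at RT, 525/598 nm.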
Shiga inhibitor: A qHTS for Small Molecule Inhibitors of Shiga Toxin. Vero cells, Shiga toxin protein synthesis inhibition reporter. inhibition, % at 38.7 µM. hit rate 9.2% among 290,000; in the data active means inhibition mostly above about 28%, no sharp cut-off; inactive means mostly below about 43%; further: 0% is about no effect
NS1 inh: qHTS Assay for Inhibitors of Influenza NS1 Protein Function; Potency, µM (series often up to 46.1 µM), without a hit: at the highest dose activity, positive = more growth; hit rate 0.4% among 270,000; AID 2326, 2010; calls by dose curve; further: potency means the concentration at half of the fitted maximal effect; actives are rising curves; nearly all actives have a fitted effect of over 50% in size
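S. cerevisiae expressing influenza A NS1, grown in glucose, washed, then diluted 1:100 into pH 6.0 -URA galactose medium with 23 nl compound. Growth recovery read as OD600; NS1-free strain serves as control.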
Cycloheximide cs: Cycloheximide Counterscreen for Small Molecule Inhibitors of Shiga Toxin; cell reporter, cycloheximide protein synthesis inhibition counterscreen; max response, %; hit rate 12% among 300,000; AID 2314, 2010; in the data active means max response mostly above about 13%, no sharp cut-off; inactive means mostly below about 14%; further: read at 38.3 µM for the half of the compounds with a filed dose; 0% is about no effect
Starred values were filed as active, the others as inactive; ? = inconclusive; nt = no result given; + = active, no number; [ ] = dose if it differs, or a comment. Rows were chosen to be rich in hits. Some 14% of all compounds tested hit in one or more screens of this group. Unless noted, the call rests on the fitted dose curve; in most records, active means well fitted curve in the direction sought with a large enough effect; inconclusive means small, poorly fitted or top-dose-only effect, or another doubt; inactive means no such curve, though single readings can be large; an effect the other way counts as inactive or inconclusive.

SMILES	LmPK inhibitor	Giardia FBPA inh	Shiga inhibitor	NS1 inh	Cycloheximide cs
O=C(CCCO)c1ccc2c(c1)OCCO2	0.2%	2.7%	5.0	4.0%	-3.6
O=C(Nc1ccccc1)c1cccc(N2C(=O)C3C4CC(C(Br)C4Br)C3C2=O)c1 (stereo unspecified)	-3.0%	-8.8%	18.2	-19.1%	1.6
O=C(N/N=C/c1ccc[nH]1)c1ccc(COc2cccc3cccnc23)cc1	3.8%	-7.4%	38.7	4.1%	34.5*
O=C(COC(=O)c1n[nH]c2ccccc12)Nc1ccc([N+](=O)[O-])cc1	5.9%	-4.9%	22.7*	?	10.5
O=S(=O)(c1ccc(Br)cc1)c1nc(-c2ccccc2)oc1NCCN1CCOCC1	-2.8%	nt	-12.2	2.2%	12.6
Cc1ccc2nc(-c3ccc(O)cc3)oc2c1	-4.7%	0.5%	13.5	-4.1%	19.4*
CC(=O)c1ccc(C(=O)NC2CC(C)(C)Cc3c2cnn3-c2ccccc2)cc1 (stereo unspecified)	-1.3%	nt	16.7	14.6%	19.3*
CCCc1ccc(-c2cc(C(=O)N3CCN(c4ccccn4)CC3)c3ccccc3n2)cc1	1.7%	-0.5%	31.5	25.9%	48.8*
Cc1cccc(NC(=S)NNC(=S)NC2CCCCC2)c1C	-5.3%	1.6%	43.9*	-12.0%	15.7*
Cc1cccc(C(=O)Oc2ccc(/C=N/NC(=O)c3ccccc3O)cc2)c1	2.1%	-10.8%	+	-16.0%	37.6*
Cc1nc(-c2ccc(NC(=O)CC(C)C)cc2)cs1	-10.4%	1.3%	+	-2.7%	37.8*
COc1ccc(OC)c(CCNC(=O)c2cccc(NC(=O)C3=C(C)OCCS3)c2)c1	-12.0%	nt	-12.9	-19.4%	-11.5
CCNc1ccc(N=Nc2c(C)n(C)n(-c3ccccc3)c2=O)cc1	-8.3%	0.8%	39.9	nt	21.1*
CCc1cccc(C)c1NC(=O)CO/N=C(\C)c1cc2ccccc2o1	3.5%	3.6%	18.7	6.7%	-1.8
COc1ccc(C(=O)/C=C/N(C)C)cc1	-4.0%	-1.1%	-23.9	-38.5%	20.1*
COc1ccc(NC(=O)c2ccc(C(=O)Nc3ccc(OC)cc3OC)cc2)c(OC)c1	1.2%	0.0%	22.5	nt	-9.9
CC(=O)N(/N=C1\Sc2ccccc2C1=O)c1ccccc1	-1.1%	-2.2%	36.5*	-3.3%	39.8*
Cc1ccc(CS(=O)Cc2ccc(C(=O)NCc3ccc(OC(C)C)cc3)o2)cc1 (stereo unspecified)	-0.5%	27.3%	-1.0	9.1%	-1.7
COc1ccc(-c2csc3c2[N+]2=CCC=C2C3=O)cc1	nt	nt	nt	-14.6%	nt
COc1ccc(/C(C)=N/NC(=O)CNC(=O)c2ccncc2)c(OC)c1	3.1%	1.2%	-6.6	-1.5%	-1.3
Cc1cccc(NCc2nc3ccccc3n2Cc2ccccc2)c1	6.8%	-8.3%	14.9	-98.4%	12.2
O=S(=O)(NCCc1cn(S(=O)(=O)c2ccccc2)c2ccccc12)c1ccccc1	nt	nt	-1.5	nt	-4.4
COCCNC(=O)Cn1ccc2cc(S(=O)(=O)N3CCCCCC3)ccc21	-3.3%	nt	9.0	4.9%	-1.2
Cc1cccc(NC(=O)c2cccc(NC(=O)Cc3cccs3)c2)c1	-1.6%	-1.3%	92.0*	-0.5%	27.1*
C/C=C/C(=O)Nc1nnc(-c2ccccc2C)s1	9.1%	4.7%	4.0	-1.0%	6.1
SMILES	LmPK inhibitor	Giardia FBPA inh	Shiga inhibitor	NS1 inh	Cycloheximide cs
Fc1ccccc1Nc1nc(-c2ccncc2)nc2ccccc12	2.5%	-12.5%	-10.5	1.7%	-1.6
c1ccc(COc2ccc(CNCc3cccs3)cc2)cc1	-0.5%	-11.9%	56.1*	-54.9%	25.3*
Cc1cc(C)c(C(=O)Cn2nc(C(=O)O)c3ccccc3c2=O)cc1C	7.4%	3.4%	50.4	2.9%	7.5
CCN(CC)c1ccc(NC(=O)c2ccccc2F)cc1	-5.3%	-9.3%	71.2*	7.5%	37.8*
COc1cc(NC(=S)NC(=O)CC(C)C)ccc1NC(=O)c1cc2ccccc2o1	1.8%	6.0%	-8.6	-1.8%	-5.2
COc1cc(NC(=O)c2c(F)c(F)c(F)c(F)c2F)c(OC)cc1Cl	-3.1%	6.3%	-12.0	-1.2%	-1.3
Cc1ccc2nc(NC(=O)CSCC(=O)OCC(=O)c3ccc(Br)cc3)sc2c1	-0.7%	-9.4%	45.7	12.7%	14.6*
Cc1ccc(S(=O)(=O)N2CCN(C(=S)NCc3ccc4c(c3)OCO4)CC2)cc1	1.9%	2.0%	-16.7	nt	9.9
Cc1ccc(S(=O)(=O)NC(=O)NC(C)Cc2ccccc2)cc1 (stereo unspecified)	0.7%	0.4%	55.7	-1.9%	19.8*
CCCCn1c(=O)[nH]c2nc3cc(N)ccc3nc2c1=O	0.1%	0.141µM*	81.0*	?	79.9*
COc1ccccc1OCCC(=O)NCc1ccc2c(c1)OCO2	7.0%	-0.9%	44.7	nt	13.3
c1coc(-c2nnc(-c3ccc4c(c3)OCO4)o2)c1	-8.8%	-0.1%	51.7*	-23.6%	21.7*
Cc1c(NC(=O)Nc2cccc(C(F)(F)F)c2)c(=O)n(-c2ccccc2)n1C	-0.1%	nt	-10.4	-0.3%	-2.4
Cc1coc2c1c(C)cc1oc(=O)c(CC(=O)N[C@@H](C)C(=O)O)c(C)c12	2.2%	3.1%	-12.8	1.1%	-0.3
CC(=O)c1ccc(N=Nc2ccc(C)cc2)cc1	-2.8%	5.3%	40.7*	nt	22.0*
COc1cc(C2/C(=C(\O)c3ccc4c(c3)CC(C)O4)C(=O)C(=O)N2CCCn2ccnc2)cc(OC)c1OC (stereo unspecified)	-14.0%	nt	-1.7	2.2%	-6.9
O=C(Nc1nc2ccccc2[nH]1)C12CC3CC(CC(C3)C1)C2	2.8%	0.3%	63.2	-0.2%	39.9*
Cc1cc(Nc2ccccc2)n(-c2ccc(C(=O)O)cc2)n1	3.2%	17.3%	-10.0	nt	-1.5
CC[C@H](C)[C@H](NC(=O)[C@H](Cc1ccccc1)NC(=O)[C@H](C)NC(=O)[C@H](CC(=O)O)NC(=O)[C@H](CCCCN)NC(=O)[C@H](CO)NC(=O)[C@@H]1CCCN1C(=O)[C@@H]1CCC(=O)N1)C(=O)NCC(=O)N[C@@H](CC(C)C)C(=O)N[C@@H](CCSC)C(N)=O	nt	1.6%	-8.2	nt	6.4
CCOC(=O)c1c(C)[nH]c(C(=O)OCC(=O)NC(C)(C)C)c1C	-1.9%	-3.2%	10.4	-1.0%	23.1*
COc1ccc(CCNC(=O)C(C)n2nc(C)c3c(C)n(-c4ccc(C)cc4)nc3c2=O)c(OC)c1 (stereo unspecified)	-3.6%	13.0%	-7.0	11.1%	10.2
CC1(C)CC(=O)c2c(-c3cccs3)n[nH]c2C1	3.1%	3.9%	89.5*	-33.0%	18.3*
COc1cc(OC)c(C(=O)O/N=C(\N)c2ccccn2)cc1OC	-5.7%	9.3%	78.4*	-2.5%	14.4*
CC1CCN(C(=O)c2cc(-c3ccccc3O)on2)CC1	2.8%	-3.4%	85.4*	-109.8%	39.0*
Cn1c(-c2ccc(CN3CCCCC3)o2)nc2ccccc21	-10.0%	-0.6%	84.0*	3.8%	25.6*
Cc1ccc(-c2csc(NC(=O)N3CCOCC3)n2)cc1	-1.8%	-6.8%	110.8*	-4.2%	37.8*
COc1ccc(-c2noc(N3CCC(C(=O)Nc4cccc(OC)c4)CC3)n2)cc1	-9.0%	-5.5%	24.6*	-0.5%	11.5*
CC(C)(C)C(Cn1ccnc1)NC(=O)c1ccc2nc(C3CC3)oc2c1 (stereo unspecified)	-5.7%	nt	33.2	-3.2%	8.2
CC(=O)NCCNc1ncncc1-c1ccccc1C	nt	-0.4%	nt	nt	nt
COc1ccc(CCNC(=O)Cc2cccs2)cc1OC	0.6%	-2.6%	9.7	-1.1%	0.4

Source: PubChem BioAssay
